From PubChem BioAssay AID602293 (National Center for Advancing Translational Sciences (NCATS), 2012)
Hit rate of the full screen: of about 1,300 compounds, about 30 (2%) were called active. Where a call stands in place of a potency, no number is given. Roughly 10% stayed inconclusive and do not appear here. This is one part of a sample in which actives are shown more often than they occur. The call rests on the fitted dose curve; in most records, active means well fitted inhibition curve with a large enough effect; inconclusive means small, poorly fitted or top-dose-only effect; inactive means flat fitted curve, though single readings scatter.

Assay: qHTS for antagonists of the Thyroid Stimulation Hormone Receptor: Hit Validation in HTRF Activity in a Luteinizing Hormone Receptor Cell Line
Details: LHR-expressing cell line, cAMP HTRF, antagonist mode; series mostly up to 58 µM
Text: The thyroid-stimulating hormone receptor (TSHR) is a member of the 7 trans-membrane-spanning receptor (7TMR) family of cell surface receptors. TSHR-mediated hyperthyroidism is important in thyroid pathology. The development of small molecule antagonists of TSHR may lead to therapeutic approaches for TSHR-mediated hyperthyroidism caused by constitutively activating mutations or stimulating auto-antibodies associated with Graves' disease. Graves' disease is the leading cause of hyperthyroidism and is caused by autoantibodies that stimulate TSHR (TsAbs) causing thyroid growth and unregulated overproduction of thyroid hormones and existing treatments have liabilities (agranulocytosis). In addition, TSHRs are known to be expressed in multiple extrathyroidal tissues including bone, brain, kidney, testis, fat and cells of the immune system but the role of the TSHR in these tissues is not clear. Therefore, TSHR antagonists/inverse agonists could be used as probes of extrathyroidal TSHR function. Finally, TSHR inverse agonists, which are a subclass of antagonists that inhibit agonist-independent (or basal or constitutive) TSHR signaling, could be used to inhibit TSH-independent signaling in patients with recurrent or metastatic thyroid cancer who are receiving thyroid hormone to suppress TSH.
In collaboration between scientist from the NCGC and the NIDDK, a miniaturized HTRF high-throughput screen was developed. It's a cell based assay, where an anti cAMP antibody contains a fluorescent cryptate tag (excitation 337 nm; emission 620 nm) and the acceptor is cAMP-d2 (excitation 620 nm; emission 665 nm). When antibody and cAMP-d2 interact and are excited by a 337 nm light, a FRET occurs resulting in emission at 665 nm. The assay is competition between cAMP-d2 and cAMP (from the cell lysate). The homogeneous protocol allows for one step dispense after stimulation that is automation friendly. In order to confirm specificity of the compounds to the TSHR, a confirmatory assay was conducted on a similar family member, the Luteinizing Hormone (LH) receptor, transfected into a HEK 293 cell line, using an orthogonal detection technology to measure cAMP stimulation: antibody-based Homogeneous Time Resolved Fluorescence (HTRF).
NIH Chemical Genomics Center [NCGC]
NIH Molecular Libraries Probe Centers Network [MLPCN]
Assay Provider: Marvin Gershengorn, NIDDK
Homogeneous Time Resolved Fluorescence (HTRF) cAMP Assay. HEK 293 cells stably transfected with a vector containing the LH receptor and maintained under hygromycin selection were obtained from the laboratory of Dr. Marvin Gershengorn. Compounds were assayed using a HTRF cAMP detection kit (Cisbio) on the LH receptor transfected cell line. Briefly, 750 cells were plated in 2.5 ul/well of complete media (DMEM containing 10 % FCS, and 100 uM RO 20-1724) in 1536 well solid bottom white plates and 23 nl/well compound in DMSO solution or controls was added. Following 30 minute incubation at room temperature, 2.5 ul/well of labeled d2 cAMP and 2.5 ul/well of anti-cAMP antibody (both diluted 1:20 in lysis buffer) were added to each well using a flying reagent dispenser (Aurora Discovery, San Diego) . Plates were measured using the Envision plate reader (PerkinElmer, Boston, MA) with excitation at 330 nm and emissions of 615 nm and 660 nm.
Potency means the concentration at half of the fitted maximal effect.

Q: With Oc1ccc(-[n+]2c(-c3ccccc3)cc(-c3ccccc3)cc2-c2ccccc2)cc1 as the molecule, how does the Potency read?
A: 39.8 µM (active)

Q: For CN(C)CC1Oc2ccccc2OC1(O)c1ccccc1 (stereo not given), which Potency is on record?
A: inactive

Q: For COC(=O)C1=C(c2ccc(-c3ccccc3)c(F)c2)C[C@@H]2CC[C@H]1N2C(=O)N1CCOCC1, which Potency is on record?
A: inactive

Q: With Cc1ccc(-c2cc(-c3ccccc3)cc(-c3ccccc3)[n+]2-c2ccccc2)cc1 as the molecule, how does the Potency read?
A: 42.6 µM (active)

Q: Which Potency does the source give for Cc1ccc(C[n+]2c(-c3ccc(C)cc3)cc(-c3ccc(C)cc3)cc2-c2ccc(C)cc2)cc1 here?
A: 37.9 µM (active)

Q: Which Potency does the source give for COC(=O)C1=C(c2ccc(OC(F)(F)F)cc2)C[C@@H]2CC[C@H]1N2C(=O)N1CCC(C)CC1 here?
A: inactive

Q: With COc1ccc(-[n+]2c(-c3ccccc3)cc(-c3ccc(C)cc3)cc2-c2ccccc2)cc1 as the molecule, how does the Potency read?
A: inactive

Q: Which Potency does the source give for COC(=O)C1=C(c2ccc(-c3ccccc3)c(F)c2)C[C@@H]2CC[C@H]1N2C(=O)NCC1CC1 here?
A: inactive

Q: With O=C(C1CCN(c2nc3ccc(Br)cc3s2)CC1)N1CCC2(CC1)OCCO2 as the molecule, how does the Potency read?
A: inactive

Q: For OCC[n+]1c2ccccc2nc2ccc(N3CCOCC3)cc21, which Potency is on record?
A: inactive

Q: For CC(=O)c1ccc2c(c1)C1C(Cl)C(Sc3ccccc3[N+](=O)[O-])CC1C(C(=O)O)N2 (stereo not given), which Potency is on record?
A: inactive

Q: With COc1cc2c(cc1/C=C/[N+](=O)[O-])OCO2 as the molecule, how does the Potency read?
A: inactive

Q: Which Potency does the source give for N#CC(C#N)=NNc1ccc(-n2ccc(C(F)(F)F)n2)cc1 here?
A: inactive

Q: Which Potency does the source give for C[C@H]1O[C@@H](OC2CC[C@]3(C=O)[C@H]4CC[C@]5(C)[C@@H](C6=CC(=O)OC6)CC[C@]5(O)[C@@H]4CC[C@]3(O)C2)CC2OC(C)(C)OC21 (stereo not given in full) here?
A: inactive

Q: With C[C@]12CC[C@H]3C(CCC4(O)CC(O)CC[C@]34C=O)C1=CC[C@H]2c1ccc(=O)oc1 (stereo not given in full) as the molecule, how does the Potency read?
A: inactive
